Test systems include DU-145 prostate; K-562 leukemia; MALME-3M melanoma; MDA-MB-231 breast; RXF 393 renal; SF-268 CNS; SF-295 CNS; SF-539 CNS; UACC-257 melanoma; M14 melanoma.
Holding throughout (assay): NCI-60 one-dose screen, 48 h (100 = growth as untreated, 0 = no growth, -100 = all killed)
Details in all cases: 10 µM unless noted

The panel holds about 83,000 compounds, 20% with a hit somewhere; the sample as a whole holds those more often.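 A percent growth of 40 corresponds to 60% growth inhibition; 0 means no net growth; -100 means all cells died. Active threshold: below 10.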 Unmarked numbers belong to inactive results. The source made the active and inactive calls.

`C=C(C)[C@@H]1CC[C@]2(C(=O)N=C=S)CC[C@]3(C)[C@H](CC[C@@H]4[C@@]5(C)CCC(=O)C(C)(C)[C@@H]5CC[C@]43C)[C@@H]12`: the growth was 33.5% with DU-145 prostate; 18.8% with K-562 leukemia; 40.7% in the assay on MALME-3M melanoma; 18% in the assay with MDA-MB-231 breast; 50.6% in the assay with RXF 393 renal; 36.5% in the assay with SF-268 CNS. In addition, the growth is 36% in the assay on SF-295 CNS, 31.8% with SF-539 CNS, 54.7% with UACC-257 melanoma and 39.3% in the assay with M14 melanoma.

Turning to `COc1cc(C2=N/C(=C\c3cc4ccccc4nc3Oc3ccccc3)C(=O)N2C(=N)N)cc(OC)c1OC`, the growth is 80.4% in the assay with DU-145 prostate; 82.3% in the assay with K-562 leukemia; 57.8% with MALME-3M melanoma; 42.4% in the assay with MDA-MB-231 breast; 42% in the assay with RXF 393 renal; 30.7% in the assay on SF-268 CNS. The growth in the assay with SF-295 CNS is 55.1%; in the assay with SF-539 CNS, 33.4%; in the assay with UACC-257 melanoma it was 76.4%; in the assay on M14 melanoma it was 74.2%.

`Cc1ccc2nc3nc4ccc[nH]c4cc3c2c1`: the growth in the assay with DU-145 prostate was 108%; in the assay on K-562 leukemia it was 111%; in the assay with MALME-3M melanoma, 101%; with MDA-MB-231 breast, 70.3%; with RXF 393 renal, 99.6%; in the assay with SF-268 CNS, 94.1%. In addition, the growth was 113% with SF-295 CNS, 83.5% with SF-539 CNS, 119% in the assay on UACC-257 melanoma and 110% in the assay with M14 melanoma.

Take `C=CCn1c(SCC(=O)Nc2ccc(C(=O)/C=C/c3cc(OC)c(OC)c(OC)c3)cc2)nnc1-c1ccccc1`: the growth was 76.7% in the assay with DU-145 prostate; 48.9% in the assay on K-562 leukemia; 91% with MALME-3M melanoma; 98.9% in the assay on MDA-MB-231 breast; 97.8% with RXF 393 renal; 93.5% with SF-268 CNS. Also, the growth in the assay with SF-295 CNS is 92.6%; with SF-539 CNS it was 96.2%; in the assay on UACC-257 melanoma it was 81.4%; with M14 melanoma it was 86.9%.

`COc1ccc(Nc2cc(NC(=O)CNc3cc(OC)c(Cl)c(OC)c3Cl)ncn2)cc1`: the growth was 98.8% in the assay on DU-145 prostate; 74.1% in the assay on K-562 leukemia; 106% with MALME-3M melanoma; 69.4% in the assay on MDA-MB-231 breast; 86.7% in the assay with RXF 393 renal; 78.3% with SF-268 CNS. Further, the growth in the assay on SF-295 CNS was 76.4%; in the assay on SF-539 CNS, 82%; in the assay with UACC-257 melanoma, 88%; in the assay with M14 melanoma, 75.2%.

`N#Cc1ccc(C2C3=C(CCCC3=O)OC3=C2C(=O)c2ccccc2C3=O)cc1` (stereo not given): the growth in the assay with DU-145 prostate was 86.8%; with K-562 leukemia, 40.3%; in the assay with MALME-3M melanoma, 83.4%; with MDA-MB-231 breast it was 5.78% (active); in the assay with RXF 393 renal it was 102%; with SF-268 CNS, 70.9%. For the same molecule, the growth in the assay with SF-295 CNS was 91.7%; in the assay with SF-539 CNS it was 30.5%; with UACC-257 melanoma, 52.3%; in the assay on M14 melanoma it was 81.8%.

For `COc1ccc(N(C)c2nc(Cl)nc3ccn(C)c23)cc1`, the growth was 2.61% (active) in the assay on DU-145 prostate; 7.28% (active) in the assay on K-562 leukemia; 84.8% with MALME-3M melanoma; 0.175% (active) in the assay with MDA-MB-231 breast; 48.3% with RXF 393 renal; 24.3% in the assay on SF-268 CNS. In addition, the growth in the assay on SF-295 CNS was 15.5%; in the assay with SF-539 CNS, -32% (active); with UACC-257 melanoma, 49.6%; with M14 melanoma it was -0.998% (active).

On to `CCOC(=O)/C(=C/c1c(-c2ccccc2)[nH]c2ccccc12)C(=O)c1ccc(Cl)cc1`, for which the growth is 65.9% with DU-145 prostate; 5.66% (active) with K-562 leukemia; 92.8% in the assay with MALME-3M melanoma; 63% in the assay on MDA-MB-231 breast; 54.3% in the assay with RXF 393 renal; 56.1% in the assay with SF-268 CNS. For the same molecule, the growth with SF-295 CNS is -15.3% (active); in the assay on SF-539 CNS, 81.5%; with UACC-257 melanoma, 77.2%; in the assay on M14 melanoma, 39.5%.

As to `C=C1C(=O)O[C@H]2[C@H]1CC/C(COC(=O)c1cccnc1N)=C\CC[C@@]1(C)O[C@@H]21`, the growth is 14% with DU-145 prostate; 10.1% in the assay with K-562 leukemia; -3.98% (active) with MALME-3M melanoma; -9.35% (active) with MDA-MB-231 breast; -2.17% (active) in the assay with RXF 393 renal; 23.9% with SF-268 CNS. The growth in the assay with SF-295 CNS is 34.5%; in the assay with SF-539 CNS, 12.6%; with UACC-257 melanoma, 57.8%; in the assay with M14 melanoma, 10.2%.

As to `C=C(C)[C@@H]1CC[C@]2(C(=O)O)CC[C@]3(C)[C@H](CC[C@@H]4[C@@]5(C)C[C@@H](CC#Cc6ccccc6C)C(=O)C(C)(C)[C@@H]5CC[C@]43C)[C@@H]12`, the growth in the assay with DU-145 prostate is 34.4%; in the assay on K-562 leukemia, 14%; in the assay with MALME-3M melanoma, 61.1%; with MDA-MB-231 breast it was 48.2%; in the assay on RXF 393 renal, 51.8%; in the assay on SF-268 CNS, 48.4%. Also, the growth is 33.1% in the assay with SF-295 CNS, 36% in the assay on SF-539 CNS, 39.9% in the assay on UACC-257 melanoma and 40.6% in the assay with M14 melanoma.

As to `Cc1cc(O)cc(O)c1N=NC1=NCCS1`, the growth in the assay with DU-145 prostate was 103%; in the assay with K-562 leukemia, 89.7%; in the assay on MALME-3M melanoma, 94.3%; with MDA-MB-231 breast, 97.1%; with RXF 393 renal, 123%; with SF-268 CNS, 94.6%. Besides, the growth with SF-295 CNS was 101%; in the assay with SF-539 CNS it was 100%; in the assay on UACC-257 melanoma, 101%; in the assay on M14 melanoma it was 98%.

In the case of `O=C1NN(c2ccccc2)C(c2ccc(Cl)cc2)N2CCC[C@H]12` (stereo not given in full), the growth was 100% with DU-145 prostate; 97% in the assay on K-562 leukemia; 92.2% in the assay with MALME-3M melanoma; 113% with MDA-MB-231 breast; 108% in the assay with RXF 393 renal; 97.4% in the assay with SF-268 CNS. For the same molecule, the growth was 101% in the assay with SF-295 CNS, 111% in the assay with SF-539 CNS, 94.7% with UACC-257 melanoma and 97.9% in the assay with M14 melanoma.

With `COc1cc(C(C)c2ccc3c(ccn3C)c2)cc(OC)c1OC` (stereo not given), the growth in the assay with DU-145 prostate is -15.3% (active); in the assay with K-562 leukemia it was 6.54% (active); with MALME-3M melanoma it was 68%; with MDA-MB-231 breast it was 28.1%; in the assay on RXF 393 renal, 53.1%; in the assay on SF-268 CNS, 31.4%. In addition, the growth is 15.5% with SF-295 CNS, -6.4% (active) in the assay on SF-539 CNS, 61% in the assay with UACC-257 melanoma and 11.3% in the assay with M14 melanoma.

Values taken from PubChem BioAssay (NCI).
